Experimental data from PubChem BioAssay (NCI).
“And” between values parts separate entries of the source, which are not always exact repeats. Identical values can stand only once. This is part of a sample that, as a whole, favours compounds with a hit. Of some 83,000 tested, about 20% had one in any assay.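 Single-concentration screen, 48 h exposure, 96-well plates. Endpoint: percent growth. Below 10 = active.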 The source made the active and inactive calls.

Columns and labels:
Assay in all cases: NCI-60 one-dose screen, 48 h (100 = growth as untreated, 0 = no growth, -100 = all killed)
Settings in all cases: 10 µM unless noted
[1] = tested on: SK-MEL-2 melanoma
[2] = tested on: EKVX NSCLC
[3] = tested on: SN12C renal
[4] = tested on: UO-31 renal
[5] = tested on: TK-10 renal
[6] = tested on: ACHN renal
[7] = tested on: CAKI-1 renal
[8] = tested on: A498 renal
[9] = tested on: CCRF-CEM leukemia
[10] = tested on: MOLT-4 leukemia

Row | SMILES | growth [1] | growth [2] | growth [3] | growth [4] | growth [5] | growth [6] | growth [7] | growth [8] | growth [9] | growth [10]
1 | O=C(O)C1CSCN1 (stereo not given) | 110% (inactive) and 84.4% (inactive) | 102% (inactive) and 101% (inactive) | 100% (inactive) | 81.3% (inactive) and 88.6% (inactive) | 103% (inactive) and 109% (inactive) | 101% (inactive) and 97.9% (inactive) | 92.9% (inactive) and 91.4% (inactive) | 113% (inactive) and 103% (inactive) | 100% (inactive) and 121% (inactive) | 75.9% (inactive) and 106% (inactive)
2 | COc1ccc([N+](=O)[O-])cc1OC | 123% (inactive) and 103% (inactive) | 98.6% (inactive) and 102% (inactive) | 99.6% (inactive) and 108% (inactive) | 76.2% (inactive) and 99.1% (inactive) | 98.9% (inactive) and 108% (inactive) | 99% (inactive) and 93.5% (inactive) | 93.8% (inactive) and 102% (inactive) | 73.1% (inactive) and 128% (inactive) | 89.6% (inactive) and 102% (inactive) | 91.2% (inactive) and 104% (inactive)
3 | CCOC(=N)c1ccc(C(=N)OCC)cc1 | 103% (inactive) | 90.2% (inactive) | 98.4% (inactive) | 95.1% (inactive) | 96.6% (inactive) | 102% (inactive) | 99% (inactive) | 90.6% (inactive) | 107% (inactive) | 111% (inactive)
4 | O=C(OCc1ccccc1)c1ccccc1 | 126% (inactive) and 87.8% (inactive) | 101% (inactive) and 104% (inactive) | 93.2% (inactive) and 117% (inactive) | 107% (inactive) and 64.8% (inactive) | 105% (inactive) and 102% (inactive) | 111% (inactive) and 98.1% (inactive) | 99.7% (inactive) and 90.2% (inactive) | 88.6% (inactive) and 81.3% (inactive) | 104% (inactive) | 102% (inactive) and 83.3% (inactive)
5 | N#CC1c2ccccc2C=CN1C(=O)c1ccccc1 (stereo not given) | 109% (inactive) | 106% (inactive) and 92.7% (inactive) | 99.8% (inactive) and 94.3% (inactive) | 78.6% (inactive) and 97.8% (inactive) | 109% (inactive) and 115% (inactive) | 94.6% (inactive) and 90% (inactive) | 97.6% (inactive) and -6.46% (active) | 98.9% (inactive) and 148% (inactive) | 88.2% (inactive) and 130% (inactive) | 89.2% (inactive) and 125% (inactive)
6 | C/C=C(/C(=O)NC(N)=O)C(C)C | 109% (inactive) | 112% (inactive) | 102% (inactive) | 100% (inactive) | 117% (inactive) | 110% (inactive) | 104% (inactive) | 102% (inactive) | 111% (inactive) | 92.3% (inactive)
7 | CC(C)(C)OC(=O)c1ccc(NCc2cc(O)ccc2O)cc1 | 47.7% (inactive) | 50.1% (inactive) | 7.05% (active) | -95.1% (active) | 2.52% (active) | -67.3% (active) | -36% (active) | 25.1% (inactive) | -1.62% (active) | 5.04% (active)
8 | Clc1ccc2c(c1)N(C1CCCN(Cc3ccccc3)C1)c1ccccc1S2 (stereo not given) | 17.1% (inactive) | 74.4% (inactive) | 39.7% (inactive) | 66.7% (inactive) | 98.6% (inactive) | 52.5% (inactive) | 48.7% (inactive) | 70.6% (inactive) | 39.7% (inactive) | 70.3% (inactive)
9 | CNc1ccc(O)cc1 | 110% (inactive) and 118% (inactive) | 80.1% (inactive) | 103% (inactive) | 82.4% (inactive) and 95.4% (inactive) | 144% (inactive) and 121% (inactive) | 92.6% (inactive) and 112% (inactive) | 105% (inactive) and 104% (inactive) | 90.9% (inactive) and 68.1% (inactive) | 101% (inactive) and 110% (inactive) | 110% (inactive) and 129% (inactive)
10 | O=C(c1ccc(Cl)cc1)C1C(c2ccccc2)C1[N+](=O)[O-] (stereo not given) | 106% (inactive) | 105% (inactive) | 104% (inactive) | 74.8% (inactive) | 95.1% (inactive) | 111% (inactive) | 99.1% (inactive) | 86.3% (inactive) | 103% (inactive) | 83.7% (inactive)
11 | CC(C)(C)OC(=O)CC1(O)CCCCC1 | 107% (inactive) | 102% (inactive) | 100% (inactive) | 101% (inactive) | 99.6% (inactive) | 105% (inactive) | 100% (inactive) | 84.6% (inactive) | 106% (inactive) | 108% (inactive)
12 | CCOC(=O)c1csc(N)n1 | 103% (inactive) | 99.2% (inactive) and 99% (inactive) | 100% (inactive) and 105% (inactive) | 88.5% (inactive) and 91.9% (inactive) | 111% (inactive) and 97.3% (inactive) | 102% (inactive) and 104% (inactive) | 66.6% (inactive) | 93.5% (inactive) | 91% (inactive) and 98.5% (inactive) | 79.3% (inactive) and 106% (inactive)
13 | O=C(NC(CSSCC(NC(=O)OCc1ccccc1)C(=O)O)C(=O)O)OCc1ccccc1 (stereo not given) | 95.4% (inactive) and 102% (inactive) | 94.8% (inactive) | 83.3% (inactive) and 105% (inactive) | 67.6% (inactive) and 98% (inactive) | 59.4% (inactive) | 88.6% (inactive) and 98.9% (inactive) | 72.1% (inactive) and 99.3% (inactive) | 68.2% (inactive) and 99% (inactive) | 87.3% (inactive) | 52.1% (inactive) and 82% (inactive)
14 | CC1CC(O)CC(C)(C)C1.CC1CC(O)CC(C)(C)C1.CC1CC(O)CC(C)(C)C1.CC1CC(O)CC(C)(C)C1.[Ti] (stereo not given) | 93.9% (inactive) | 93.6% (inactive) | 82% (inactive) | 79% (inactive) | 104% (inactive) | 111% (inactive) | 94.9% (inactive) | 106% (inactive) | 112% (inactive) | 98.8% (inactive)
15 | O=[N+]([O-])c1cccc(N=Cc2ccccc2)c1 | 104% (inactive) | 102% (inactive) | 104% (inactive) | 90.8% (inactive) | 94.2% (inactive) | 102% (inactive) | 88.1% (inactive) | 110% (inactive) | 95.7% (inactive) | 87.4% (inactive)
16 | CCOC(=O)C1=CC(=O)CC(C)(C)O1 | 114% (inactive) | 104% (inactive) and 126% (inactive) | 110% (inactive) and 102% (inactive) | 92.5% (inactive) and 101% (inactive) | 96.1% (inactive) and 107% (inactive) | 102% (inactive) and 106% (inactive) | 99.7% (inactive) and 104% (inactive) | 108% (inactive) and 105% (inactive) | 90% (inactive) and 104% (inactive) | -47.2% (active) and 106% (inactive)
17 | CCOP(C)(=O)/C(Cc1ccc(OC)c(OC)c1)=N\O (stereo not given) | 111% (inactive) | 98.3% (inactive) | 103% (inactive) | 91.2% (inactive) | 107% (inactive) | 106% (inactive) | 103% (inactive) | 104% (inactive) | 110% (inactive) | 112% (inactive)
18 | O=C1Cc2ccccc2C(=O)N1 | 92.4% (inactive) | 99.2% (inactive) | 96.7% (inactive) | 75.5% (inactive) | 91% (inactive) | 82.1% (inactive) | 77% (inactive) | 103% (inactive) | 41.1% (inactive) | 69.8% (inactive)
19 | Cc1cc(=NO)cc(C)n1O | 113% (inactive) | 105% (inactive) | 100% (inactive) | 101% (inactive) | 84.7% (inactive) | 117% (inactive) | 109% (inactive) | 93.9% (inactive) | 80.9% (inactive) | 96.6% (inactive)
20 | Nc1[nH][nH]c(=O)c1N=Nc1ccccc1 | 122% (inactive) and 100% (inactive) | 85.3% (inactive) and 91.3% (inactive) | 97.6% (inactive) and 106% (inactive) | 82.7% (inactive) and 85.1% (inactive) | 112% (inactive) and 109% (inactive) | 91.2% (inactive) and 104% (inactive) | 104% (inactive) | 86.8% (inactive) and 86.2% (inactive) | 108% (inactive) | 121% (inactive) and 100% (inactive)
21 | Oc1ccc(O)c(-c2ccccc2)c1 | 72.5% (inactive) | 77.7% (inactive) | 68% (inactive) | 43.4% (inactive) | 96.8% (inactive) | 74.1% (inactive) | 74.6% (inactive) | 132% (inactive) | 10.1% (inactive) | 20.7% (inactive)
22 | COc1ccc(-n2[nH]c3c(cnc4ccccc43)c2=O)cc1 | 79.5% (inactive) and 111% (inactive) | 89% (inactive) | 85% (inactive) and 95% (inactive) | 70.7% (inactive) | 90% (inactive) and 93.4% (inactive) | 95.9% (inactive) and 107% (inactive) | 68.3% (inactive) and 95.9% (inactive) | 93.7% (inactive) and 91.9% (inactive) | 101% (inactive) | 108% (inactive) and 99.9% (inactive)
